The nature of assay [1]: reducers of endogenous Her2 protein level, primary screen, SKBR3 breast tumor cells, AlphaScreen, ATP viability (AID 461;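 active means Her2 level under about 52% in both replicate screens, with viability over 70% of control, limit read from the data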;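 on Her2 level: lower value means less Her2 protein in the cells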;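 on viability: percent of carrier control wells set as 100% viability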). The conditions noted are these: 18-24 h, measured here: SKBR3 viability, ATP luminescence, at 10 µM.
Assay [2] addresses Receptor tyrosine-protein kinase erbB-2 (Homo sapiens) (UniProt P04626). The assay is described as above. The settings on record: 18-24 h, at 10 µM, stronger effect = lower value.
A short description of assay [3]: SK-BR-3 cell growth inhibitors, pilot screen, 24 h, human (AID 572;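 active means viability at or below 10% of carrier control in both of two separate runs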;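 further: compound exposure lasted between 18 and 24 h rather than exactly 24 h; 100% = carrier-treated control wells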). The conditions noted are these: SK-BR-3 viability, CellTiter-Glo luminescence, at 10 µM, stronger effect = lower value.
A short description of assay [4]: HUVEC growth inhibition – cell-based, human, primary screen (AID 575;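 active means viability at or below 30% in both replicate assays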;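 further: 100% = median of untreated cell wells with 0.1% DMSO on each plate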). The conditions noted are these: HUVEC proliferation, CellTiter-Glo luminescence, 72 h; at 10 µM; stronger effect = lower value.
A short description of assay [5]: growth inhibitors of H69AR lung tumor, primary screen, human, duplicate replicates (AID 580).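 Further: 100% = mean luminescence of untreated wells and 0% = no signal.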 The settings on record: H69AR lung tumor cells viability, ATP luminescence, 72 h; at 10 µM; stronger effect = lower value.
Assay [6] is described as follows: reversal of MRP1-mediated doxorubicin resistance, pilot screen, H69AR cells, doxorubicin co-treatment (AID 601;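 active means viability loss from added drug above about 55%, and viability with drug at most 40%, in both replicates, limit read from the data, passing the limit was not always enough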). The settings on record: CellTiter-Glo, 72 h, at 10 µM; for differential viability (reversal): stronger effect = higher value.
Assay [7] in a line: 384-well plate pilot, post-Golgi transport modulator project, inhibition of yeast transport mutant growth (AID 636; in the data active means inhibition above about 31%). The settings on record: absorbance 615 nm, about 18 h, stronger effect = higher value.
A short description of assay [8]: growth suppression of yeast trafficking mutant, preliminary HTS, modulators of trafficking downstream of Golgi apparatus project, 1536-format plate, OD 615 nm (AID 637; in the data active means inhibition above about 30%). The settings on record: yeast transport mutant growth, absorbance 615 nm, 18 h; stronger effect = higher value.
Assay [9] is described as follows: OD615 S. cerevisiae growth inhibition, permissive medium, pilot counter-assay, permissive growth control for S. cerevisiae lifespan shortening project (AID 705;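 active means growth inhibition above 25% in both replicates, a cutoff set 3 SD above the mean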). The conditions noted are these: OD615, 24 h, at 10 µM, stronger effect = higher value.
The nature of assay [10]: Restrictive medium S. cerevisiae growth inhibition, OD615, pilot screen of yeast lifespan reduction project, restrictive growth control (AID 706;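 active means growth inhibition above a set limit, 3 SD over mean compound inhibition, in both replicates, cut at about 43% in these data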;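 further: modified DeaD lifespan yeast strain shifted to restrictive glucose medium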). The conditions noted are these: OD615, 48 h, at 10 µM, stronger effect = higher value.
Assay [11] can be described thus: viability gain of MRP-1-high H69AR cells under doxorubicin, pilot screen, MRP-1 activator project, CellTiter-Glo, duplicate (AID 807;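 active means viability increase at or above a cutoff of the median across tested compounds plus 3 SD, cut at about 8.5% in these data, passing the limit was not always enough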;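 further: compound pretreatment 18-22 h then 72 h combined with doxorubicin; 0% = doxorubicin alone and 100% = vehicle without doxorubicin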). The conditions noted are these: H69AR viability with doxorubicin, CellTiter-Glo luminescence; at 10 µM; stronger effect = higher value.
Assay [12] in a line: growth suppression of beta-catenin knockout HCT116, pilot screen, human colon tumor cells (AID 823;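 active means cell viability at or below a set limit in both duplicate runs, the limit being the all-compound median minus 4 SD, cut at about 23% in these data, passing the limit was not always enough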;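 further: 0% = wells killed by 20 µM Hyamine and 100% = untreated DMSO cell wells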). The settings on record: CellTiter-Glo, 60 h, at 10 µM, stronger effect = lower value.
Assay [13] can be described thus: growth suppression of PTEN-deleted HCT116, pilot screen, cell-based, HCT116 clonal line, CellTiter-Glo (AID 824;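 active means viability at or below 27.92% in each of two runs, the all-compound median minus 4 SD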;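 further: 0% = 20 µM Hyamine control and 100% = vehicle cell control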). The settings on record: 60 h, at 10 µM, stronger effect = lower value.
Assay [14] is described as follows: inhibitors of the yeast RAM network, pilot screen, dse1pr::URA3 reporter, 5-FOA selection (AID 869;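 active means inhibition over a set limit, the all-compound mean plus 3 SD, in both replicate runs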;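 further: 0% = DMSO wells with no growth and 100% = 10 µM 1-NA-PP1 with full growth; RAM network block rescues cells from 5-FOA so hits raise OD615 growth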). The settings on record: S. cerevisiae dse1pr::URA3 5-FOA growth, OD615, 2 d; at 10 µM; stronger effect = higher value; strain carries analog-sensitive mutant Cbk1 kinase.
Assay [15] is described as follows: RAM signaling pathway blockade in yeast – S. cerevisiae, Pdr1DBD-CYC8 efflux-inhibited sensitized strain, primary screen (AID 1298;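 active means RAM network inhibition above 8.4% in each of two replicates, 3 SD over the compound average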;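 further: 0% = DMSO untreated cells without growth and 100% = 10 µM 1-NA-PP1 full growth; higher means more yeast growth rescued from 5-FOA killing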). The settings on record: S. cerevisiae cbk1-as DSE1-URA3 strain, 5-FOA growth OD615, 2 d; at 50 µM; stronger effect = higher value.
Where [16] appears, read: H69AR cells + 2 uM doxorubicin, measured here: viability with 2 uM doxorubicin, stronger effect = lower value.
The mark [17] stands for this setting: H69AR cells, compound alone cytotoxicity.

Inconclusive results are not listed. Calls of active or inactive are those of the source.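 How the source made its calls, unless noted: active means viability at or under a set limit in both replicates, limit being median viability minus 3 SD (cut at about 48% in these data, passing the limit was not always enough); inconclusive means at or under the limit in just one replicate; inactive means at or above the limit in both replicates.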

Chain of Receptor tyrosine-protein kinase erbB-2 (Homo sapiens) (P04626 whole entry, looked up): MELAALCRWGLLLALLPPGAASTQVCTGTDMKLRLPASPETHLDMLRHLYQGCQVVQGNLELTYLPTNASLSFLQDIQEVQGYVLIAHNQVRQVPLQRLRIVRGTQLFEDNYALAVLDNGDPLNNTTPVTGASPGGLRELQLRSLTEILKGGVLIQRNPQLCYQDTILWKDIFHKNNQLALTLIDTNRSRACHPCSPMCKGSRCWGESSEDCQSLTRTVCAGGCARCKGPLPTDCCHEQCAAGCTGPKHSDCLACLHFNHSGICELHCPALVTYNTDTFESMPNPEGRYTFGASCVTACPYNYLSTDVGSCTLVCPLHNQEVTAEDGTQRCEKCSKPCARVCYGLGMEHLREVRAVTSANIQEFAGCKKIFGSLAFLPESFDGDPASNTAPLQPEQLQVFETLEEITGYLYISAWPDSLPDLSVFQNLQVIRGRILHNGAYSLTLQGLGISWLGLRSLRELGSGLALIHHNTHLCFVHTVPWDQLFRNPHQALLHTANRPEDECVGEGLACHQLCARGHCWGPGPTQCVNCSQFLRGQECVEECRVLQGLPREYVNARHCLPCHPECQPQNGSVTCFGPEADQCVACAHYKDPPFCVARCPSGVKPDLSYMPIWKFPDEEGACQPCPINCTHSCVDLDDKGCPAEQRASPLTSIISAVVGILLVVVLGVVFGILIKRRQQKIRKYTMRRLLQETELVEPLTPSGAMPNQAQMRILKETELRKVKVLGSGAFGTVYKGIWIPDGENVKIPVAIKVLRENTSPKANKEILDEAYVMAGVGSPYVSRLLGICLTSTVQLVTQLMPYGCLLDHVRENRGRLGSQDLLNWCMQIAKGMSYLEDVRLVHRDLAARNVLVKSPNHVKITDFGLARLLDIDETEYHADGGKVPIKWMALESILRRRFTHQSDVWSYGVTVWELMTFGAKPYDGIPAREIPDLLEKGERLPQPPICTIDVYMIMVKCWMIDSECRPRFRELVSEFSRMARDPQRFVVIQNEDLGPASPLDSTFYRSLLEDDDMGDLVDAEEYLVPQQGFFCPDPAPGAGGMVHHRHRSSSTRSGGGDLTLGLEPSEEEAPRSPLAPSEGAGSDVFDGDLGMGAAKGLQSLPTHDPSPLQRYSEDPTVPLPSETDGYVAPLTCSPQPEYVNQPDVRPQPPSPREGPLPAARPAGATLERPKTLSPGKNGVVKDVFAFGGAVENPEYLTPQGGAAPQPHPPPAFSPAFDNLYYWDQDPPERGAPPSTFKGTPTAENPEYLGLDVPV

With `O=C1CCCc2c1cc(C(=O)NCCCN1CCOCC1)c(=O)n2-c1ccc(Cl)cc1`, the viability in assay [1] was 97%; in [3], 97% (inactive); in assay [4] it was 89.9% (inactive); in [5], 93.1% (inactive); in [6] (setting [16]) it was 82.5%; in assay [6] (setting [17]), 93.1%. The viability in [12] is 100% (inactive); in assay [13], 104% (inactive). Also, the Her2 level in [2] is 95.5% (inactive). The differential viability (reversal) in [6] (H69AR cells + 2 uM doxorubicin) is 10.6% (inactive). The inhibition in assay [7] is -5.07% (inactive); in assay [8], 0.83% (inactive); in [14] it was 1.44% (inactive). The growth inhibition in assay [9] is -14.6% (inactive); in assay [10], -19.1% (inactive). In addition, the viability increase in assay [11] is -2.29% (inactive). The RAM network inhibition in [15] was 2% (inactive).
As to `CCOC(=O)N1CCC(NC(=O)c2cc3c(=O)n(C)c4ccccc4c3n2C)CC1`, the viability is 88% in assay [1]; 88% (inactive) in assay [3]; 71.3% (inactive) in assay [4]; 73.1% (inactive) in assay [5]; 77.3% in assay [6] (setting [16]); 73.1% in assay [6] (setting [17]). In addition, the results for the viability in assay [12] and in assay [13] were 80.2% (inactive) and 84.5% (inactive), respectively. Also, the Her2 level in assay [2] is 94% (inactive). Moreover, in assay [6] (H69AR cells + 2 uM doxorubicin), the differential viability (reversal) is -4.2% (inactive). Moreover, the figures for the inhibition in assay [7], in assay [8] and in [14] were -2.67% (inactive), -1.17% (inactive) and 2.96% (inactive), respectively. Moreover, the values for the growth inhibition in assay [9] and in assay [10] were -11.7% (inactive) and -13% (inactive), respectively. Also, in assay [11], the viability increase is -3.46% (inactive). For the same compound, the RAM network inhibition in assay [15] was 9.59% (inactive).
Regarding `CCC(=O)N1CCN(c2nc(-c3ccccc3)c3c(c2C#N)CCCC3)CC1`, the viability was 105% in assay [1]; 105% (inactive) in assay [3]; 97.2% (inactive) in assay [4]; 156% (inactive) in assay [5]; 84% in assay [6] (setting [16]); 156% in [6] (setting [17]). In addition, the results for the viability in assay [12] and in [13] were 75.8% (inactive) and 73.1% (inactive), respectively. Further, the Her2 level in assay [2] was 93% (inactive). In assay [6] (H69AR cells + 2 uM doxorubicin), the differential viability (reversal) is 72.2% (inactive). Also, the inhibition in assay [7] was -8.24% (inactive); in assay [8], 4.59% (inactive); in assay [14], 0.35% (inactive). Besides, the growth inhibition in assay [9] is -2.54% (inactive); in assay [10], -4.34% (inactive). Also, the viability increase in assay [11] was -5.2% (inactive). For the same compound, the RAM network inhibition in assay [15] is 2.27% (inactive).
For the compound `CSc1ccccc1NC(=O)c1cnc2n(c1=O)CCS2`, the viability was 97.5% in [1]; 97.5% (inactive) in assay [3]; 111% (inactive) in assay [4]; 84.7% (inactive) in [5]; 91.3% in assay [6] (setting [16]); 84.7% in assay [6] (setting [17]). The viability in assay [12] is 105% (inactive); in assay [13] it was 85.8% (inactive). In addition, the Her2 level in assay [2] is 82.5% (inactive). For the same compound, in assay [6] (H69AR cells + 2 uM doxorubicin), the differential viability (reversal) was -6.53% (inactive). In addition, the inhibition in [7] was -1.87% (inactive); in assay [8], -1.33% (inactive); in [14], 2.75% (inactive). In addition, the growth inhibition in [9] was -10.6% (inactive); in assay [10], 3.57% (inactive). For the same compound, the viability increase in assay [11] is -0.39% (inactive). In [15], the RAM network inhibition was -0.78% (inactive).
As to `O=C(Nc1ccc2c(c1)OCCO2)NC1CCCCC1`, the viability in assay [1] was 126%; in assay [3], 126% (inactive); in assay [4], 89.5% (inactive); in assay [5], 85.9% (inactive); in [6] (setting [16]), 82.7%; in [6] (setting [17]), 85.9%. Also, the viability in [12] is 86.8% (inactive); in assay [13], 85.5% (inactive). In [2], the Her2 level is 98.5% (inactive). Besides, the differential viability (reversal) in assay [6] (H69AR cells + 2 uM doxorubicin) was 3.18% (inactive). Moreover, the inhibition in assay [7] is -4.27% (inactive); in assay [8], -1.13% (inactive); in assay [14] it was 1.55% (inactive). For the same compound, the growth inhibition in [9] was -1.73% (inactive); in [10], 4.4% (inactive). Moreover, the viability increase in assay [11] was -0.85% (inactive). For the same compound, the RAM network inhibition in [15] was -0.57% (inactive).

Values taken from PubChem BioAssay.
